Assay results: PubChem BioAssay AID588492 (Sanford-Burnham Center for Chemical Genomics, 2011)
Among all 360,000 compounds or so, about 2,300 (0.64%) were called active.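 Rule for the calls: active = compounds giving at least 50% protection of heart cells from peroxide-induced death in the single-dose screen, raw or plate-pattern-corrected value; inactive = the rest.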 Only a selection was taken, and actives are over-represented in it overall.

Assay: H9c2 cardiomyocyte survival under peroxide injury – uHTS, H9c2 cells, ATPLite luminescence, primary screen (AID 588492);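 note: 0% = DMSO wells with peroxide and 100% = DMSO wells without peroxide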
Details: H9c2 cardiomyocytes, 2 h, at 20 µM, stronger effect = higher value

SMILES | protection from H2O2 cell death
CCCCC(=O)Nc1ccc2c(c1)C(=O)NC2=O | 9.9% (inactive)
CN(C)c1nc(NN)nc(Nc2ccc(F)cc2)n1 | -2.7% (inactive)
CCc1nc(Nc2ccc3nccnc3c2)c2oc3ccccc3c2n1 | 53.3% (active)
Cc1ccc(C)c(NC(=O)CSc2nc3c(oc4ccccc43)c(=O)n2-c2ccccc2)c1 | -6.4% (inactive)
Cc1cc2c3ccccc3[nH]c(=O)n2n1 | 2.8% (inactive)
Cn1nc([N+](=O)[O-])nc1Sc1ccc(C(C)(C)C)cc1 | -11.1% (inactive)
CCN(CC)CCNc1ccc(Cl)cc1[N+](=O)[O-] | 9.1% (inactive)
N#Cc1ccsc1NC(=O)CN1CCN(S(=O)(=O)c2cc(Cl)ccc2Cl)CC1 | 8.3% (inactive)
O=C(CNS(=O)(=O)c1ccc2c(c1)OCCCO2)N1CCN(c2ccc(F)cc2)CC1 | -3.7% (inactive)
CCOC(=O)Cn1c(O)c(N=NC(=O)CNC(=O)Cc2ccccc2)c2ccccc21 | 6.8% (inactive)
COc1cc(NC(=O)COC(=O)c2ccc([N+](=O)[O-])s2)cc(OC)c1OC | 41.6% (inactive)
Cc1cc(C)c2nc(N3CCC(C(=O)NCCN4CCOCC4)CC3)sc2c1 | -1.3% (inactive)
COc1ccc(C(C)(O)c2nc(-c3ccc(C)c(C)c3)cs2)cc1 (stereo not drawn) | -13.4% (inactive)
CC(=O)Nc1cccc(-c2cc(NC=O)c3ncc(-c4ccc(F)c(Cl)c4)n3c2)c1 | 47.5% (inactive)
Cc1ccc(C(=O)N/C(=C/c2ccc(-c3cccc([N+](=O)[O-])c3)o2)C(=O)NCCCN(C)C)cc1 | -22.6% (inactive)
COc1ccc(-n2cc(-c3ccccc3)c3c(=S)nc[nH]c32)cc1 | 72.3% (active)
CCNC(=O)c1sccc1-n1cccc1 | 5% (inactive)
CC(C)(C)OC(=O)C[C@@H]1C/C=C\C[C@@H](CC(=O)N(CCO)Cc2ccccc2)C(=O)N[C@H](Cc2ccccc2)COC1=O | 14.2% (inactive)
COc1cccc(CNC(=O)C2CC(=O)N(C3CCCCCCC3)C2)c1 (stereo not drawn) | -0.1% (inactive)
O=C(Nc1cccc(-c2nc3ccccc3[nH]2)c1)c1ccc(C(=O)Nc2cccc(-c3nc4ccccc4[nH]3)c2)cc1 | 49.1% (active)

SMILES | protection from H2O2 cell death
CSc1nc(-c2ccccc2)nc(C(Cl)Cl)n1 | -2.9% (inactive)
COc1cc(/C=N/NC(=O)c2cccnc2)ccc1OC(=O)c1cccc(Br)c1 | 27.2% (inactive)
CCN(CC)CCCN1C(=O)C(=O)/C(=C(/O)c2c(C)nc3ccccn23)C1c1ccc(C)o1 (stereo not drawn) | 4.2% (inactive)
CC1(C(=O)OCC(=O)Nc2ncc(Cl)cc2Cl)CC1(Cl)Cl (stereo not drawn) | -1.6% (inactive)
c1ccc(C(=NNc2nc3ccccc3s2)c2ccccn2)cc1 | 51.5% (active)
Cc1ccc2nc3c(cc(C(=O)NCCc4ccccc4)c(=N)n3CC3CCCO3)c(=O)n2c1 (stereo not drawn) | 5.6% (inactive)
Nc1nc2cc(Cl)ccc2n1N | 1.6% (inactive)
NC(=O)Cn1c(=O)oc2ccccc21 | 6.1% (inactive)
O=C(N/N=C/c1ccccc1O)/C(=C/c1ccccc1)CCO | 35.8% (inactive)
COc1cc(Br)cc(/C=N/c2ncn[nH]2)c1O | 88.7% (active)
O=C(OCC(=O)N1CCN(c2ccccc2)CC1)c1ccc([N+](=O)[O-])s1 | -0.2% (inactive)
COc1ccc(CN(C)C(=O)c2cc(-c3ccc(C)cc3C)nc3ccccc23)c(OC)c1OC | 48.9% (inactive)
CCc1c(C)nc2ncnn2c1N1CCC(C(=O)NCc2ccc3c(c2)OCO3)CC1 | -1.5% (inactive)
COc1ccc(CC(=O)NCC(=O)N/N=C/c2cc(Br)ccc2OC)cc1 | 52.8% (active)
CCC(=O)Nc1ccccc1C(=O)N1CCN(Cc2ccccc2)CC1 | 5.1% (inactive)
NC(=NC(=O)c1ccccc1)C1=C(O)CCC1=O | -0.2% (inactive)
OC(c1cc(Cl)cc(Cl)c1)c1ncc(-c2ccccc2C(F)(F)F)[nH]1 (stereo not drawn) | -8.9% (inactive)
O=C(c1ccc(O)cc1)c1ccc(C(=O)O)c(C(=O)O)c1 | 5.7% (inactive)
Cc1ccc(/C=N/NC(=O)C2=NNC(c3ccccc3)(c3ccccc3)C2)c(O)c1 | 60.3% (active)
COc1ccc(CSc2nnnn2-c2ccc(O)cc2)cc1F | -8.7% (inactive)

SMILES | protection from H2O2 cell death
O=C1NC[C@@H](c2ccccc2)OC(=O)[C@H](Cc2ccc(F)cc2)CC/C=C/C[C@H]1CC(=O)N(CCO)Cc1ccccc1 | 61.8% (active)
COC(=O)c1ccc(CSc2nnc(N)s2)o1 | -10.8% (inactive)
O=C(NCC1(N2CCCCC2)CCCCC1)c1cccc(S(=O)(=O)Nc2ccccc2Cl)c1 | 28.2% (inactive)
Cc1ccc(S(=O)(=O)/N=C2\C=C(NS(=O)(=O)c3ccc(C)cc3)C(=O)c3ccccc32)cc1 | -17.9% (inactive)
Cc1ccc(-c2ccc(/C=N/NC(=O)CN3CCOCC3)o2)cc1[N+](=O)[O-] | 7.6% (inactive)
CN1CCN(c2ccc(CNS(=O)(=O)c3cccc(F)c3)cc2)CC1 | 7.1% (inactive)
O=C(COc1cccc2c1CCNC2=O)NC1CCCCC1 | 56.1% (active)
CCN1CCN(C(c2cccnc2)c2cc(Cl)c3cccnc3c2O)CC1 (stereo not drawn) | 64% (active)
O=C(OCc1cn([C@H]2C[C@H](c3ccccc3)N(C(=O)c3cccs3)C[C@@H]2O)nn1)c1ccccc1 | -0.9% (inactive)
Cc1cc(NC(=O)OC(C)C)ccc1-c1ccc(NC(=O)OC(C)C)cc1C | 0.3% (inactive)
COc1ccc(S(=O)(=O)NC(=O)C2(C)CCN2C(=O)COc2ccc(Cl)cc2)cc1 (stereo not drawn) | 5.6% (inactive)
COCCNc1ccc(-c2n[nH]c(=O)c3ccccc23)cc1[N+](=O)[O-] | 40.1% (inactive)
O=S(=O)(Nc1ccccn1)c1cccc(S(=O)(=O)c2ccc(Cl)cc2)c1 | -4.1% (inactive)
O=C(NCc1ccco1)c1cc(-c2cccnc2)nc2ccc(Cl)cc12 | 74% (active)
CN(C)CCN1CCN(c2cc(-c3cccc(Cl)c3)nc3ccnn23)CC1 | 19.8% (inactive)
O=C(Oc1cccc(N2C(=O)C3C4c5ccccc5C(c5ccccc54)C3C2=O)c1)c1ccco1 (stereo not drawn) | -6.6% (inactive)
COc1ccc(N(CC(=O)N/N=C/c2cccc3c2OCCO3)S(=O)(=O)c2ccc(NC(C)=O)cc2)cc1 | 26.2% (inactive)
O=C(Nc1nnc([C@H]2C[C@H](O)[C@@H](CO)O2)s1)c1cccc(Cl)c1 | 3% (inactive)
